Measured values reported in PubChem BioAssay (Tox21).
The source made the active and inactive calls. Unless noted, calls follow the shape of the dose curve; as a rule, active = well fitted curve in the direction sought with a large enough effect in the repeat runs; inconclusive = weak or mixed curves; inactive = no such curve, though single readings can be large; an effect the other way counts as inactive or inconclusive.

Assays:
[1] = qHTS assay to identify small molecule antagonists of the thyroid receptor (TR) signaling pathway - cell viability counter screen (AID 743064); also: nearly all actives have a fitted effect of over 50% in size
Method in brief: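 GH3.TRE-Luc cells, 4 h pre-plating; cpd + T3 1 nM final; 37 °C 23.5 h; CellTiter-Fluor 30 min; fluorescence read.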

[2] = qHTS assay to identify small molecule antagonists of the thyroid receptor (TR) signaling pathway (AID 743065); also: nearly all actives have a fitted effect of over 55% in size
Method in brief: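 Antagonism measured as loss of luciferase signal in GH3 cells stably carrying a TRE-luciferase reporter, co-treated with compound and T3 (1 nM final) for 23.5 h at 37 C. Viability was read in the same well by CellTiter-Fluor.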

[3] = tested on: thyroid hormone receptor (rat, GH3 cells); assay: qHTS assay to identify small molecule agonists of the thyroid receptor (TR) signaling pathway (AID 743066; calls by dose curve)
[4] = target: Estrogen receptor (Homo sapiens) (UniProt P03372); assay: qHTS assay to identify small molecule antagonists of the estrogen receptor alpha (ER-alpha) signaling pathway (AID 743069; active = well fitted curve in the direction sought with a large enough effect in the signal ratio in the repeat runs, not every such curve was filed as active; inconclusive = weak or mixed curves, or effect the other way; inactive = no such curve, though single readings can be large or run the other way; the % refers to the signal ratio)
Method in brief: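 Antagonist mode: compounds in DMSO were co-added with 17beta-estradiol to ER-alpha-bla HEK293 cells (2% charcoal-stripped serum) and left 18 h at 37C. Reporter inhibition was measured as FRET fluorescence after 2 h LiveBLAzer substrate at room temperature.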

[5] = qHTS assay to identify small molecule antagonists of the estrogen receptor alpha (ER-alpha) signaling pathway - cell viability counter screen (AID 743074; calls by dose curve;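 also: HEK293 cells carrying ER-alpha-UAS-bla reporter stimulated with 17beta-estradiol; nearly all actives have a fitted effect of over 45% in size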)
[6] = target: Estrogen receptor (Homo sapiens) (UniProt P03372); assay: qHTS assay to identify small molecule agonists of the estrogen receptor alpha (ER-alpha) signaling pathway (AID 743075; calls by dose curve;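 also: HEK293 GripTite cells with ER-alpha and UAS-driven beta-lactamase reporter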; also: potency is read from the fitted curve at half-maximal effect)
[7] = target: Estrogen receptor (Homo sapiens) (UniProt P03372); assay: qHTS assay to identify small molecule agonists of the estrogen receptor alpha (ER-alpha) signaling pathway using the BG1 cell line (AID 743079); details: BG1Luc4E2 cells, ERE-luciferase agonist, 22 h; activation: at 70.3 µM (top of the series); also: nearly all actives have a fitted effect of over 20% in size; also: potency is read from the fitted curve at half-maximal effect
[8] = qHTS assay to identify small molecule antagonists of the estrogen receptor alpha (ER-alpha) signaling pathway using the BG1 cell line (AID 743080; calls by dose curve;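 also: BG1 cells stimulated with 17beta-estradiol alongside compound; nearly all actives have a fitted effect of over 25% in size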; also: potency is read from the fitted curve at half-maximal effect)
Method in brief: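 Endogenous full-length ER-alpha in BG1-Luc-4E2 cells drives a stably integrated 4×ERE luciferase gene; compounds were tested against 17beta-estradiol over 21.5 h, with luminescence and multiplexed viability fluorescence recorded.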

Aromatase (Homo sapiens) = Aromatase (Homo sapiens) (UniProt P11511); assay: qHTS assay to identify aromatase inhibitors (AID 743083); also: nearly all actives have a fitted effect of over 55% in size
[9] = qHTS assay to identify aromatase inhibitors - cell viability counter screen (AID 743084);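 also: cells stimulated with testosterone during compound exposure; nearly all actives have a fitted effect of over 55% in size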
[10] = target: Aryl hydrocarbon receptor (Homo sapiens) (UniProt P35869); assay: qHTS assay to identify small molecule that activate the aryl hydrocarbon receptor (AhR) signaling pathway (AID 743085); also: nearly all actives have a fitted effect of over 15% in size; also: potency is read from the fitted curve at half-maximal effect;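 as to activation: HG2L7.5c1 human HepG2 liver cells with stably integrated DRE-driven firefly reporter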
Method in brief: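 Luminescence read-out: ONE-Glo reagent, 30 min at room temperature, in HG2L7.5c1 HepG2 reporter cells treated 24 h at 37C. Viability was measured beforehand by CellTiter-Fluor fluorescence after 30 min at 37C.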

[11] = qHTS assay to identify small molecule that activate the aryl hydrocarbon receptor (AhR) signaling pathway - cell viability counter screen (AID 743086);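 also: HepG2 liver cells carrying the AhR DRE luciferase reporter; nearly all actives have a fitted effect of over 45% in size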
Method in brief: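 Cytotoxicity counter screen: CellTiter-Fluor signal (30 min, 37 C) in 4000 HepG2 cells/well carrying the DRE-luciferase reporter, following 24 h compound exposure at 37 C.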

[12] = target: Peroxisome proliferator-activated receptor gamma (Homo sapiens) (UniProt P37231); assay: qHTS assay to identify small molecule agonists of the peroxisome proliferator-activated receptor gamma (PPARg) signaling pathway (AID 743094; active = well fitted activation curve with a large enough effect in the signal ratio in the repeat runs, not every such curve was filed as active; inconclusive = weak or mixed curves, or effect the other way; inactive = no such curve, though single readings can be large or run the other way; the % refers to the signal ratio)
Method in brief: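 Agonism was assessed in a beta-lactamase reporter system, HEK293H cells with a stably integrated UAS-bla construct under PPARg control; the 17 h treatment at 37C preceded a 1 h room-temperature FRET substrate read.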

[13] = target: Peroxisome proliferator-activated receptor gamma (Homo sapiens) (UniProt P37231); assay: qHTS assay to identify small molecule antagonists of the peroxisome proliferator-activated receptor gamma (PPARg) signaling pathway (AID 743191; calls by dose curve; also: nearly all actives have a fitted effect of over 30% in size)
Method in brief: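 Beta-lactamase reporter under UAS control in HEK293H PPARg-bla cells; compound treatment 17 h at 37C. Read-out: fluorescence intensity after 1 h room-temperature incubation with LiveBLAzer B/G FRET substrate.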

[14] = qHTS assay to identify small molecule antagonists of the peroxisome proliferator-activated receptor gamma (PPARg) signaling pathway - cell viability counter screen (AID 743194); also: nearly all actives have a fitted effect of over 55% in size
Method in brief: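 Viability was measured as CellTiter-Glo luminescence in GeneBLAzer PPARg UAS-bla HEK293H cells. These cells had been exposed 17 h at 37 C to compounds together with rosiglitazone at 50 nM final, with the beta-lactamase readout taken in the same wells.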

[15] = qHTS assay for small molecule agonists of the antioxidant response element (ARE) signaling pathway (AID 743202; active = well fitted activation curve with a large enough effect in the signal ratio in the repeat runs, not every such curve was filed as active; inconclusive = weak or mixed curves, or effect the other way; inactive = no such curve, though single readings can be large or run the other way; the % refers to the signal ratio)
Method in brief: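 After 16 hours of compound treatment at 37 C, HepG2 cells with a stably integrated ARE-driven beta-lactamase reporter were loaded 2 hours at room temperature with LiveBLAzer B/G FRET substrate and fluorescence intensity measured.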

[16] = qHTS assay for small molecule agonists of the antioxidant response element (ARE) signaling pathway - cell viability counter screen (AID 743203; calls by dose curve; also: nearly all actives have a fitted effect of over 55% in size)
Method in brief: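 ATP content via CellTiter-Glo luminescence served as the viability measure. Cells: ARE-bla HepG2, 2,000 per well. Exposure: 16 hrs, 37C/5% CO2.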

[17] = qHTS assay for small molecule activators of the heat shock response signaling pathway - cell viability counter screen (AID 743209); also: nearly all actives have a fitted effect of over 50% in size
Method in brief: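 Compounds dissolved in DMSO were added to overnight-plated HSE-bla HeLa cells and left 5 h at 37 C. Cell viability was quantified by luminescence using CellTiter-Glo.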

[18] = qHTS assay for small molecule activators of the heat shock response signaling pathway (AID 743210; active = well fitted activation curve with a large enough effect in the signal ratio in the repeat runs, with a control signal flat, not every such curve was filed as active; inconclusive = weak or mixed curves; the % refers to the signal ratio)
Method in brief: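 Compound exposure lasted 5 h at 37 C in HeLa cells carrying a heat-shock-element-driven beta-lactamase reporter. Read-out: fluorescence intensity after 2.5 h room-temperature loading with LiveBLAzer B/G FRET substrate.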

[19] = qHTS assay to identify small molecule antagonists of the estrogen receptor alpha (ER-alpha) signaling pathway using the BG1 cell line - cell viability counter screen (AID 743081);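 also: compound given together with 17beta-estradiol as the ER stimulus; nearly all actives have a fitted effect of over 45% in size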
% is scaled to controls: 0 for no effect and ±100 for the full control effect.

Sequence of Estrogen receptor (Homo sapiens) (P03372 whole entry, looked up): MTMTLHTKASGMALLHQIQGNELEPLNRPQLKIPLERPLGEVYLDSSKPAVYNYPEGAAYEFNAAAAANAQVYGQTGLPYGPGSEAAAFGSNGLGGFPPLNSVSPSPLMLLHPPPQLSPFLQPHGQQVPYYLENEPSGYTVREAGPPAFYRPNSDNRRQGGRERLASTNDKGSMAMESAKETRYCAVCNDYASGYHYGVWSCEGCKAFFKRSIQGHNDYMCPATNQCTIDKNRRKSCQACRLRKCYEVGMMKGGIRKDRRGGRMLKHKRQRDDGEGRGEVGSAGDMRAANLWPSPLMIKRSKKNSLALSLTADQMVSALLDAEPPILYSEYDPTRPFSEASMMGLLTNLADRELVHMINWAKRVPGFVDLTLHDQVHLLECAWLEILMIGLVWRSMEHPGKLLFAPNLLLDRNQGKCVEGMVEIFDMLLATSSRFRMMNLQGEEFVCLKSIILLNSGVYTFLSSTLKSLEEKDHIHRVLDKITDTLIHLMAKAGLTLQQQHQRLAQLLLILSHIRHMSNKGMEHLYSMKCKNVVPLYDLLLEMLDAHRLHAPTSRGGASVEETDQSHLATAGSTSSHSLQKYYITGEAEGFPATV
Sequence of Aromatase (Homo sapiens) (P11511 whole entry, looked up): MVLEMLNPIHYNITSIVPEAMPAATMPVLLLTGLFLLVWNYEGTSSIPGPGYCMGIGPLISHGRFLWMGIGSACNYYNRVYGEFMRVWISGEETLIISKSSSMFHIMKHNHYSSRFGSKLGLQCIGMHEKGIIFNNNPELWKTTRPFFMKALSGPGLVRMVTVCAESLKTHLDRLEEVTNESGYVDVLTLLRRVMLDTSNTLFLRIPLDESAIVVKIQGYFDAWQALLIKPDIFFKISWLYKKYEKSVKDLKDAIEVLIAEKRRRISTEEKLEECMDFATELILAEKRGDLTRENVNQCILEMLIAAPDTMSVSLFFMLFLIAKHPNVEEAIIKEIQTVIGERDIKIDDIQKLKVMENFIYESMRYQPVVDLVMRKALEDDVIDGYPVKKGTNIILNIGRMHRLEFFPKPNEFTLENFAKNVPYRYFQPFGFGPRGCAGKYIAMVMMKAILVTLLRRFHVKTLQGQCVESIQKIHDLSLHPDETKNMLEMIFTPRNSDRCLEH
Sequence of Aryl hydrocarbon receptor (Homo sapiens) (P35869 whole entry, looked up): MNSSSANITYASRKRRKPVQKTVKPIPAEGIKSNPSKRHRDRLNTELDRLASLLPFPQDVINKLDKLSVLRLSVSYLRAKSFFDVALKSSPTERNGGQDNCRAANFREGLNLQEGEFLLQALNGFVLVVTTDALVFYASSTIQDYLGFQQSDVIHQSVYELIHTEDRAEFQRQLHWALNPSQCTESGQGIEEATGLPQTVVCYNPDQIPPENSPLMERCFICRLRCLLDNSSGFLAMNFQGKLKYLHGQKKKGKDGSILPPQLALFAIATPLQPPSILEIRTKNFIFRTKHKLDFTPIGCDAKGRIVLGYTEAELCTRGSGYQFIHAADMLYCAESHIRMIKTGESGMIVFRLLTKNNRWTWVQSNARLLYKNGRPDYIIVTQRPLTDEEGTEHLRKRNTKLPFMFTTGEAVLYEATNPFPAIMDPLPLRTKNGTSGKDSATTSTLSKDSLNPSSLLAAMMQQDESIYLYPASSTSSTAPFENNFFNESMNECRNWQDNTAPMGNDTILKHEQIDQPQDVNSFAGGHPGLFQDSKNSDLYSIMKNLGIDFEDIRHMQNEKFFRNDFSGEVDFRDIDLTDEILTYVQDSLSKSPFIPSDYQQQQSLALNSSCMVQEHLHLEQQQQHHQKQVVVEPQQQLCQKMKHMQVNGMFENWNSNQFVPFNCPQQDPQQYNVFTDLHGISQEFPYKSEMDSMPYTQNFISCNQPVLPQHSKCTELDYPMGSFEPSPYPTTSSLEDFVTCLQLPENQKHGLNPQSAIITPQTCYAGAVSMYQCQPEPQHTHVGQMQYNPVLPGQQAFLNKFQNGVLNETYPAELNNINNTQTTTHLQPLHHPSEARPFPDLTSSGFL
Sequence of Peroxisome proliferator-activated receptor gamma (Homo sapiens) (P37231 whole entry, looked up): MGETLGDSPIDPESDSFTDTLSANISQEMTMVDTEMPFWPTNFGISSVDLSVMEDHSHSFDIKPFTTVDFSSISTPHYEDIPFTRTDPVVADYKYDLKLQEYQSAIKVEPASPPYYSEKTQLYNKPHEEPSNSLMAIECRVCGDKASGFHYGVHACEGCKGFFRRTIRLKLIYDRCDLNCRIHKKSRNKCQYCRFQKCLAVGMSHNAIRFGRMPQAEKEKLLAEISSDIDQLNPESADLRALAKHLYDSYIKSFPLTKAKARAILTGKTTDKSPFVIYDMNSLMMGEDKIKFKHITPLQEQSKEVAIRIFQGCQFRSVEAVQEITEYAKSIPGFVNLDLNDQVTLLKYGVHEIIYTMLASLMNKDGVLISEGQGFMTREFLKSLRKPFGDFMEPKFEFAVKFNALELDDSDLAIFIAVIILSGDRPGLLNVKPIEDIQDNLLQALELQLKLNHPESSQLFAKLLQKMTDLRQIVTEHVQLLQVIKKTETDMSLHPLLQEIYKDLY

CC1CN(c2cc3c(cc2F)c(=O)c(C(=O)O)cn3-c2ccc(F)cc2F)CCN1 (stereo not given)
inactive: Potency [1] | Potency [2] | outcome [3] | Potency [4] | Potency [5] | Potency [6] | Potency [7] | Potency [8] | Potency (Aromatase (Homo sapiens)) | Potency [9] | Potency [10] | Potency [11] | Potency [12] | ratio activity, negative = inhibition [13] 15.7% [at 5.95 µM] | activity change, negative = cytotoxicity [14] 5.03% [at 5.95 µM] | activation [15] 0.815% [at 8.36 µM] | viability change, negative = cytotoxic [16] -0.948% [at 8.36 µM] | activity change, negative = cytotoxicity [17] -28.5% [at 5.95 µM] | activation [18] 0.895% [at 5.95 µM]

CCCCCCCCCOC(C)=O
inactive: Potency [1] | Potency [2] | outcome [3] | Potency [4] | Potency [5] | Potency [6] | Potency [7] | Potency [8] | Potency [19] | Potency (Aromatase (Homo sapiens)) | Potency [9] | Potency [11] | Potency [12] | Potency [13] | Potency [15] | Potency [16] | Potency [17] | Potency [18]

O=C(O)c1cccnc1C(=O)O
inactive: Potency [1] | Potency [2] | outcome [3] | Potency [4] | Potency [5] | Potency [6] | Potency [7] | Potency [8] | Potency [19] | Potency (Aromatase (Homo sapiens)) | Potency [9] | Potency [10] | Potency [11] | Potency [12] | Potency [13] | Potency [14] | Potency [15] | Potency [16] | Potency [17] | Potency [18]

CCCOC(=O)c1ccc(C(=O)OCCC)nc1
inactive: Potency [1] | Potency [2] | outcome [3] | Potency [4] | Potency [5] | Potency [6] | Potency [7] | Potency [8] | Potency [19] | Potency (Aromatase (Homo sapiens)) | Potency [9] | Potency [11] | Potency [12] | Potency [13] | Potency [15] | Potency [16] | Potency [17] | Potency [18]

CN1CCN(c2c(F)cc3c(=O)c(C(=O)O)cn4c3c2OCN4C)CC1
active: Potency [7] 23.7 µM
inactive: Potency [1] | Potency [2] | outcome [3] | Potency [4] | Potency [5] | Potency [6] | Potency [8] | Potency [19] | Potency (Aromatase (Homo sapiens)) | Potency [9] | Potency [10] | Potency [11] | Potency [12] | Potency [14] | Potency [15] | Potency [16]

COCC(O)CO (stereo not given)
inactive: Potency [1] | Potency [2] | outcome [3] | Potency [4] | Potency [5] | Potency [6] | Potency [7] | Potency [8] | Potency [19] | Potency (Aromatase (Homo sapiens)) | Potency [9] | Potency [10] | Potency [11] | Potency [12] | Potency [13] | Potency [14] | Potency [15] | Potency [16] | Potency [17] | Potency [18]

CN1C(=O)CC(C)(c2ccccc2)C1=O (stereo not given)
inactive: Potency [1] | Potency [2] | outcome [3] | Potency [4] | Potency [5] | Potency [6] | Potency [7] | Potency [8] | Potency [19] | Potency (Aromatase (Homo sapiens)) | Potency [9] | Potency [11] | Potency [12] | Potency [13] | Potency [14] | Potency [15] | Potency [16] | Potency [17]

ON(Cc1ccccc1)Cc1ccccc1
inactive: Potency [1] | Potency [2] | outcome [3] | Potency [4] | Potency [5] | Potency [6] | Potency [7] | Potency [8] | Potency [19] | Potency (Aromatase (Homo sapiens)) | Potency [9] | Potency [10] | Potency [11] | Potency [12] | Potency [13] | Potency [14] | Potency [15] | Potency [16] | Potency [17]

OCC1CC=CCC1 (stereo not given)
inactive: Potency [1] | Potency [2] | outcome [3] | Potency [4] | Potency [5] | Potency [6] | Potency [7] | Potency [8] | Potency [19] | Potency (Aromatase (Homo sapiens)) | Potency [9] | Potency [10] | Potency [11] | Potency [12] | Potency [14] | Potency [15] | Potency [16] | Potency [17] | Potency [18]

CCCCC(CC)COC(=O)COc1ccc(Cl)cc1C (stereo not given)
inactive: Potency [1] | Potency [2] | outcome [3] | Potency [4] | Potency [5] | Potency [6] | Potency [7] | Potency [8] | Potency [19] | Potency (Aromatase (Homo sapiens)) | Potency [9] | Potency [10] | Potency [11] | Potency [12] | Potency [14] | Potency [15] | Potency [16] | Potency [18]

CCn1nc(C)c2c1C(=O)NCC(c1ccc(O)cc1)=N2
active: Potency [10] 24.3 µM
inactive: Potency [1] | Potency [2] | outcome [3] | Potency [5] | Potency [6] | Potency [7] | Potency [8] | Potency [19] | Potency (Aromatase (Homo sapiens)) | Potency [9] | Potency [11] | Potency [12] | Potency [16] | Potency [17] | Potency [18]

CC(CCc1ccc2c(c1)OCO2)NN (stereo not given)
inactive: Potency [1] | Potency [2] | outcome [3] | Potency [4] | Potency [6] | Potency [8] | Potency [19] | Potency (Aromatase (Homo sapiens)) | Potency [9] | Potency [11] | Potency [12] | Potency [13] | Potency [14] | Potency [16] | Potency [17] | Potency [18]

CCCCCCCCCCCCCCCCBr
inactive: Potency [1] | Potency [2] | outcome [3] | Potency [4] | Potency [5] | Potency [6] | Potency [7] | Potency [19] | Potency (Aromatase (Homo sapiens)) | Potency [9] | Potency [11] | Potency [12] | Potency [13] | Potency [15] | Potency [16] | Potency [17] | Potency [18]

Cc1ccc(S(=O)(=O)NC2CCCCC2)cc1
inactive: Potency [1] | Potency [2] | outcome [3] | Potency [5] | Potency [6] | Potency [19] | Potency (Aromatase (Homo sapiens)) | Potency [10] | Potency [11] | Potency [12] | Potency [14] | Potency [15] | Potency [16] | Potency [18]
active: Potency [8] 68.1 µM

CCC(Cc1ccccc1)(C(=O)c1ccc(N2CCOCC2)cc1)N(C)C (stereo not given)
active: Potency [6] 49 µM [inconclusive]
inactive: Potency [1] | Potency [2] | outcome [3] | Potency [4] | Potency [5] | Potency [19] | Potency (Aromatase (Homo sapiens)) | Potency [9] | Potency [10] | Potency [12] | Potency [14] | Potency [16] | Potency [17] | Potency [18]
